From PubChem BioAssay (NCATS)
Active and inactive are the calls of the source. The call rests on the fitted dose curve; in most records, active means well fitted activation curve with a large enough effect; inconclusive means small, poorly fitted or top-dose-only effect; inactive means flat fitted curve, though single readings scatter.
Potency means the concentration at half of the fitted maximal effect.

Assay: Confirmation and Secondary Assay for Modulators of Hemoglobin Beta Chain Splicing at IVS2 654 locus (AID 910);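 further: HeLa cells stably carrying EGFP split by mutant beta-globin IVS2-654 intron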;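 further: potency of activators that raise GFP signal by restoring correct splicing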; on activation (splicing correction): % of control where 0% means no effect
Details: HeLa EGFP-654 splicing reporter, GFP fluorescence, 48 h; series mostly up to 46.1 µM; activation (splicing correction): at the top concentration
Text: NIH Chemical Genomics Center [NCGC] NIH Molecular Libraries Screening Centers Network [MLSCN] MLSCN Grant: 1 X01 MH080684-01 PI Name: Dr. Ryszard Kole NCGC Assay Overview: Modulation of Alternative Splicing as Therapy Abnormal splicing is associated with a number of diseases, including cancer and genetic diseases such as cystic fibrosis, muscular dystrophy and beta-thalassemia. Alteration of disease associated splicing patterns provides a promising target for treatment. […] Mutations in the second intron of the b-globin gene at positions 654 or 705 are clinically relevant and cause mis-splicing which results in an out of frame gene product. […] EGFP-654 HeLa Cells as screen system. HeLa cell lines were stably transfected with a construct in which the EGFP (enhanced green fluorescent protein) cDNA was interrupted by the second intron of the beta-globin gene (IVS2-654). The ISV2 intron contains mutations which cause mis-splicing of EGFP and premature termination of EGFP which results in a nonfluorescent protein product. […] Expression of the transgene was driven by the CMV promoter. We concluded that a low molecular weight compound, which restored correct splicing of intron 2 would also generate functional EGFP protein, resulting in a fluorescent signal. Thus, the HeLa cells that express the EGFP-654 construct can be used for high throughput screening of a chemical library.
NCGC Assay Protocol Summary: Confirmatory Screening. Freshly thawed HeLa EGFP-654 cells were seeded in 5 ul of optimem media (Invitrogen) containing 2 % fetal calf serum (Hyclone) and 1x penicillin/streptomycin (Invitrogen) at a concentration of 500 cells per well in 1536-well plates. Cells were incubated overnight at 37C in 5% CO2. The next day, cells were treated with DMSO, 500 nM antisense ISV2 654 PNA control oligo, or library compound and allowed to grow at 37C in 5% CO2 for 2 days. The PNA oligo blocked the mutation site in the intron and allowed proper (wild type) splicing to occur, resulting in full length EGFP expression and also allowed for optimization of the assay parameters. Plates were read in the Acumen Explorer (TTP Labtech) using 488 nm laser excitation and 500-520 nm emission PMT filter in a 1 x 8 uM capture mode. Fluorescnet objects ranging in size from 5 to 250 uM were measured and the total peak GFP intensity for each well was used for data analysis. Keywords: Thalassemia, beta-thalassemia, beta-globin, EGFP, ISV2 654, ISV2 705, SSO, PNA, antisense, splicing, MLSMR, MLSCN, NIH Roadmap, qHTS, NCGC
For `C=NC(C(=O)NC1C(=O)N2C1SC(C)(C)C2C(=O)O)c1ccccc1` (stereo unspecified), the “activation (splicing correction)” value was 8.23% (inactive).
With `Cc1c(C)c2c(c(C)c1O)CCC(C)(CCCC(C)CCCC(C)CCCC(C)C)O2` (stereo unspecified) the “activation (splicing correction)” value was -0.415% (inactive).
With `CC1(C)SC2C(NC(=O)C(C(=O)O)c3ccccc3)C(=O)N2C1C(=O)O` (stereo unspecified) the “activation (splicing correction)” value was 4.51% (inactive).
With `CC(=O)OCC(=O)[C@@]1(O)CCC2C3CCC4=CC(=O)C=CC4(C)C3C(O)C[C@]21C` (stereo partly specified) the “activation (splicing correction)” value was 2.16% (inactive).
For `CC1OC(OCC2OC(Oc3c(-c4ccc(OCCO)c(OCCO)c4)oc4cc(OCCO)cc(O)c4c3=O)C(O)C(O)C2O)[C@@H](O)C(O)C1O` (stereo partly specified), the “activation (splicing correction)” value was 5.41% (inactive).
With `OCCN1CC(O)C(O)C(O)C1CO` (stereo unspecified) the “activation (splicing correction)” value was 8.74% (inactive).
For `COc1cccc(OC)c1C(=O)NC1C(=O)N2C1SC(C)(C)C2C(=O)O` (stereo unspecified), the “activation (splicing correction)” value was 5.62% (inactive).
With `CC[C@@]1(O)CC2CN(CCc3c([nH]c4ccccc34)[C@](C(=O)OC)(c3cc4c(cc3OC)N(C)C3[C@@](O)(C(=O)OC)C(OC(C)=O)[C@]5(CC)C=CCN6CC[C@@]43C65)C2)C1` (stereo partly specified) the “activation (splicing correction)” value was 5.28% (inactive).
For `Cc1cc(C(C)(C)CC(C)(C)C)ccc1OCCOCC[N+](C)(C)Cc1ccccc1`, the “activation (splicing correction)” value was -7.43% (inactive).
With `OCC1O[C@H](Oc2ccc(O)cc2)C(O)C(O)C1O` (stereo partly specified) the “activation (splicing correction)” value was -1.49% [at 38.3 µM] (inactive).
For `Nc1nc(/C(=C/CC(=O)O)C(=O)NC2C(=O)N3C(C(=O)O)=CCSC23)cs1` (stereo unspecified), the “activation (splicing correction)” value was 6.88% (inactive).
With `Nc1ccn([C@@H]2O[C@@H](CO)[C@@H](O)[C@H]2O)c(=O)n1` the “activation (splicing correction)” value was -2.03% (inactive).
With `CC(CCC(=O)O)C1CCC2C3C(=O)C[C@@H]4CC(=O)CC[C@@]4(C)C3CC(=O)[C@]12C` (stereo partly specified) the “activation (splicing correction)” value was -1.08% [at 38.3 µM] (inactive).
With `CCCCC(=O)OC1CCC2C3CCc4cc(O)ccc4C3CC[C@]12C` (stereo partly specified) the “activation (splicing correction)” value was -0.468% (inactive).
With `OCC1O[C@H](O[C@H]2C(O)C(O)C(O)O[C@@H]2CO)C(O)C(O)C1O` (stereo partly specified) the “activation (splicing correction)” value was 1.72% [at 38.3 µM] (inactive).
In the case of `OC[C@@H]1O[C@@H](n2cnc3cncnc32)[C@@H](O)[C@H]1O`, the Potency is reported as 5.01 µM (active).
With `CCC(C(=O)C(C)C(O)C(C)CCc1ccc(C)c(O)c1C(=O)O)C1OC(CC)(C2CC[C@@](O)(CC)C(C)O2)CC1C` (stereo partly specified) the “activation (splicing correction)” value was -7.01% (inactive).
With `NC(=O)c1ncn(C2OC(CO)C(O)C2O)c1N` (stereo unspecified) the “activation (splicing correction)” value was 1.77% [at 38.3 µM] (inactive).
In the case of `CCC1OC(=O)C[C@H](O)C(C)[C@@H](O[C@@H]2OC(C)C(O)C(N(C)C)C2O)C(CCN2CC(C)CC(C)C2)CC(C)C(=O)/C=C/C(C)=C\[C@@H]1COC1OC(C)C(O)C(OC)C1OC` (stereo partly specified), the “activation (splicing correction)” value is reported as 8.76% (inactive).
In the case of `CO/N=C(/C(=O)N[C@H]1C(=O)N2C(C(=O)O)=C(COC(C)=O)CSC12)c1csc(N)n1` (stereo partly specified), the “activation (splicing correction)” value is reported as 10.9% (inactive).
With `CO/N=C(/C(=O)NC1C(=O)N2C(C(=O)O)=C(COC(N)=O)CSC12)c1ccco1` (stereo unspecified) the “activation (splicing correction)” value was 13.7% (inactive).
With `CC(=O)OCC1=C(C(=O)O)N2C(=O)C(NC(=O)CSc3ccncc3)[C@@H]2SC1` (stereo partly specified) the “activation (splicing correction)” value was 8.91% (inactive).
With `FC(F)(F)c1ccccc1-c1nc(Nc2ccncc2)c2ccccc2n1` the “activation (splicing correction)” value was 0.337% [at 38.3 µM] (inactive).
With `Cc1cccc(CNc2ccnc(-c3ccc(N(C)C)cc3)n2)c1` the “activation (splicing correction)” value was 1.96% [at 38.3 µM] (inactive).
With `O=C(NC(CO)C(O)c1ccc([N+](=O)[O-])cc1)C(Cl)Cl` (stereo unspecified) the “activation (splicing correction)” value was 2.25% (inactive).
For `CCN1CCN(C(=O)NC(C(=O)NC2C(=O)N3C(C(=O)O)=C(CSc4nnnn4C)CSC23)c2ccc(O)cc2)C(=O)C1=O` (stereo unspecified), the “activation (splicing correction)” value was 2.16% (inactive).
